Source: PubChem BioAssay
Measured potencies and affinities stand elsewhere. Results filed as inconclusive are left out. The source made the active and inactive calls. Unless noted, how the calls were made is not given here.

Experiments:
[1] = inhibitors of PAX8-driven TPO luciferase reporter, dose response, RMG-I cells, cherry-pick (AID 687027;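 active means every replicate test run called active, with the signal dropping as expected and potency within twice the top valid dose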); conditions: RMG-I TPO-Luc reporter, SteadyGlo luminescence, 24 h; series mostly up to 35 µM
[2] = cytotoxicity in PAX8-dependent RMG-1 cells, dose response, cell-based, cherry-pick (AID 687029;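 active means signal drop whose fitted half-maximal concentration is at most twice the top valid dose, in every test run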;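 further: cells exposed to compound for 96 hours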); conditions: RMG-1 viability, CellTiterGlo ATP luminescence, 96 h; series mostly up to 35 µM
[3] = cytotoxicity in IOSE-T80 ovarian epithelial cells, dose response, selectivity assay for PAX8 inhibitor project, cell-based, cherry-pick (AID 687032;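 active means fitted half-maximal concentration for viability loss no higher than twice the top valid dose, in every repeat run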;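 further: cells exposed to compound for 96 h before reading; 0% = neutral control wells and -100% = 2 µM mitoxantrone kill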); conditions: CellTiterGlo ATP luminescence, 96 h; series mostly up to 35 µM
[4] = inhibitors of CMV-promoter luciferase reporter, dose response, counter-screen for Pax8 inhibitor project, cell-based, HEK293, luminescence, dry powder (AID 743020;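 active means signal-lowering compounds whose fitted half-maximal concentration is at or below twice the top tested dose in every run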;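 further: HEK293 cells stably expressing the CMV luciferase reporter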); conditions: SteadyGlo luminescence, 24 h; series mostly up to 35 µM
[5] = non-specific cell cytotoxicity, dose response, cytotoxicity control for PAX8 inhibitor project, plate reader, dry powder samples (AID 743021); conditions: cell line, non-specific cytotoxicity counter-screen; series mostly up to 35 µM
[6] = IGROV1 ovarian cancer cell cytotoxicity, dose response, PAX8 inhibitor project, plate reader, dry powder samples (AID 743043); conditions: series mostly up to 35 µM;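 further: more negative means fewer viable cells or more cytotoxicity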
[7] = IOSE-T80 ovarian epithelial cell cytotoxicity, dose response, cytotoxicity control for PAX8 inhibitor project, plate reader, dry powder samples (AID 743045); conditions: IOSE-T80 ovarian epithelial cells; series mostly up to 35 µM;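 further: 0% = neutral control median and -100% = positive control median; more negative values mean more cell killing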
[8] = A2780 ovarian cancer cell cytotoxicity, dose response, cytotoxicity control, plate reader, dry powder samples (AID 743046); conditions: series mostly up to 35 µM;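 further: 0% = neutral control wells and -100% = cytotoxic reference compound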
[9] = NIH:OVCAR-3 ovarian cancer cell cytotoxicity, dose response, PAX8 inhibitor project, plate reader, dry powder samples (AID 743044); conditions: NIH:OVCAR-3 ovarian cancer cell viability; max activity: at 35 µM, hits give low values unless noted; series mostly up to 50 µM
[10] = cytotoxicity in OVCAR8 ovarian cancer cells, dose response, PAX8 project, cell-based, plate reader, dry powder samples (AID 743197); conditions: series mostly up to 35 µM

Measured: max activity

C[C@@H]1CN([C@H](C)CO)C(=O)c2cc(NC(=O)Cc3ccccc3)ccc2O[C@@H](C)CCCCO[C@H]1CN(C)Cc1ccc(Cl)c(Cl)c1
inactive: [1] | [2] | [3] | [4] | [5] | [6] | [7] | [8]

COc1ccc(-c2cn(CC[C@@H]3CC[C@H](NC(=O)Cc4ccccn4)[C@@H](CO)O3)nn2)cc1
inactive: [6] | [9] -8.11% [at 8 µM, hits give low values] | [7] | [8] | [10]

COc1ccc(C(C)NC(=O)c2ccc(Br)cc2)cc1OC (stereo not drawn)
inactive: [1] | [2] | [4] | [5]

Cc1ccc(-c2nc(C)sc2CC(=O)OCC(=O)Nc2cccc([N+](=O)[O-])c2)cc1
inactive: [1] | [2] | [5]

Cn1ccnc1SCc1nc2c(cnn2-c2ccccc2)c(=O)[nH]1
inactive: [1] | [2] | [5]

Cc1cnc(NC(=O)CSc2nnc(C)n2N)s1
inactive: [1] | [2] | [4] | [5]

Cc1ccc(NC(=O)c2c([N+](=O)[O-])c(C(C)(C)C)nn2C)c(C)c1
inactive: [1] | [2] | [5]

COC1OC(COCc2ccccc2)C2OC(C)(C)OC2C1O (stereo not drawn)
inactive: [1] | [2] | [4] | [5]

O=C(NC1CCCCCC1)C1c2ccccc2C(=O)N1Cc1cccs1 (stereo not drawn)
inactive: [1] | [2] | [4] | [5]
